In PubChem BioAssay (NCATS):
Inconclusive results are not listed. Values without a mark were called inactive. The source made the active and inactive calls. Calls follow the shape of the dose curve; as a rule, active = well fitted inhibition curve with a large enough effect; inconclusive = small, poorly fitted or top-dose-only effect; inactive = flat fitted curve, though single readings scatter.

molecular target: Aldehyde dehydrogenase, mitochondrial (Homo sapiens) (UniProt P05091); assay: qHTS for Inhibitors of the Aldehyde Dehydrogenase Family (ALDH2) Primary screen (AID 2061308); details: ALDH2 enzyme inhibition qHTS, 1536-well; series mostly up to 56 µM; activity change, negative = inhibition: at the top concentration; also: nearly all actives have a fitted effect of over 55% in size;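 as to activity change, negative = inhibition: plate controls were vehicle for no effect and reference inhibitor for full effect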
Potency is read from the fitted curve at half-maximal effect.

Row | SMILES | activity change, negative = inhibition | Potency
1 | CCN(CC)CCOCCOC(=O)C(CC)(CC)c1ccccc1 | -1.23% | –
2 | CC(C)c1ccccc1-c1ncc(F)c(NCc2ccc(-c3cccnc3)cc2)n1 | 13.1% | –
3 | COc1ccc(CCC(=O)c2c(O)cc(O[C@@H]3O[C@H](CO)[C@@H](O)[C@H](O)[C@H]3O[C@@H]3O[C@@H](C)[C@H](O)[C@@H](O)[C@H]3O)cc2O)cc1O | -8.7% | –
4 | Oc1cc(Nc2ccccc2)cc2cccnc12 | -2.84% | –
5 | C[C@H]1CO[C@@H]2Cn3cc(C(=O)NCc4ccc(F)cc4F)c(=O)c(O)c3C(=O)N12 | -5.31% | –
6 | Cc1cc(C)n2ncc(C(=O)Nc3ccc4c(c3)OCO4)c2n1 | 1.9% | –
7 | CCN1CCN(c2ccc(Nc3ccc(-c4ccc(C(N)=O)cc4)n4ncnc34)cc2)CC1 | 9.77% | –
8 | C[C@@H](N)C(=O)Nc1ccc(Cl)cc1C(=O)c1ccc[nH]1 | -3.68% | –
9 | COc1nc2ccc(Br)cc2cc1[C@@H](c1ccccc1)[C@@](O)(CCN(C)C)c1cccc2ccccc12 | – | 0.708 µM (active)
10 | C=C(C(=O)OC)C1CCC2(C)C(O[C@@H]3O[C@H](CO)[C@@H](O)[C@H](O)[C@H]3O)CC(=O)C(C)C2C1O (some centres not stated) | -3.06% [at 28 µM] | –
11 | FC(F)(F)c1ccccc1-c1nc(NCc2ccc(-c3cccnc3)cc2)c2ccccc2n1 | 4.41% | –
12 | Oc1cc(Nc2cccnc2)cc2cccnc12 | -21% | –
13 | O=C(Nc1ccccc1Cl)c1cnc2ccc(C3CCNCC3)cn12 | -12.7% | –
14 | Nc1ccc(S(=O)(=O)N2CCN(S(=O)(=O)c3c(F)cccc3F)CC2)cc1 | 3.04% | –
15 | CCN1CCN(C(=O)N[C@@H](C(=O)N[C@@H]2C(=O)N3[C@@H]2SC(C)(C)[C@@H]3C(=O)O)c2ccccc2)C(=O)C1=O | -1.13% | –
16 | Nc1ncnc2c1ncn2[C@@H]1O[C@H](CN[S+](=O)([O-])NC(=O)c2cccc(-c3noc(-c4ccccc4F)n3)c2)[C@@H](O)[C@H]1O | 1.86% | –
17 | Cc1cc2occ(CN(C)CCN(C)Cc3cn(-c4cccc(C(F)(F)F)c4)c4ccccc34)c(=O)c2cc1C | 15.8% | –
18 | Cc1nc2ccc(Nc3nc(Nc4c(C)cc(C=CC#N)cc4C)nc4nc[nH]c34)cc2s1 | -1.16% | –
19 | Cc1ccc(-c2cnc(N3CCC(C(N)=O)CC3)s2)cc1 | 2.39% | –
20 | COc1cc(CNc2ncnc3ccc(-c4c(C)noc4C)cc23)cc(OC)c1OC | 1.39% | –
21 | COc1ccc(-c2nc3ccccc3s2)cc1 | 10.4% | –
22 | COc1ccc(O)c(C2Nc3ccccc3C(=O)N2Cc2ccccc2)c1 (configuration not stated) | -23.4% | –
